Measurements published in the supplement of paper PMC10849652.
Targets with a hit are over-represented here; the source holds about 7,900 in all. About 0.6% of all pairs of compound and target were hits. Unmarked numbers belong to inactive results.

Compound: Cc1sc2c(c1C)C(c1ccc(Cl)cc1)=N[C@@H](CC(=O)OC(C)(C)C)c1nnc(C)n1-2
Assay: log2 fold change, soluble protein after heating vs DMSO (PISA); higher = thermal stabilisation; K562 cells, 10 uM, 30 min; active = over 0.2 and 3.5 SD of the protein, either way, in both replicates (recomputed)
Outline: (§1)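 K562 cells at 2×10^6 cells/mL were treated with 10 μM compound for 30 min. Aliquots were heated for 3 min across 48°C-58°C, pooled, and extracted in PBS with 0.5% NP-40 at 4°C; soluble protein was the supernatant after 21,000xg for 90 min. Soluble protein was quantified by TMTpro 16plex LC-MS/MS with channel sums equalised, and reported as log2 fold change in thermal stability against DMSO controls, with values from duplicates.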

Sequence of UniProt P35612 (P35612 whole entry, looked up): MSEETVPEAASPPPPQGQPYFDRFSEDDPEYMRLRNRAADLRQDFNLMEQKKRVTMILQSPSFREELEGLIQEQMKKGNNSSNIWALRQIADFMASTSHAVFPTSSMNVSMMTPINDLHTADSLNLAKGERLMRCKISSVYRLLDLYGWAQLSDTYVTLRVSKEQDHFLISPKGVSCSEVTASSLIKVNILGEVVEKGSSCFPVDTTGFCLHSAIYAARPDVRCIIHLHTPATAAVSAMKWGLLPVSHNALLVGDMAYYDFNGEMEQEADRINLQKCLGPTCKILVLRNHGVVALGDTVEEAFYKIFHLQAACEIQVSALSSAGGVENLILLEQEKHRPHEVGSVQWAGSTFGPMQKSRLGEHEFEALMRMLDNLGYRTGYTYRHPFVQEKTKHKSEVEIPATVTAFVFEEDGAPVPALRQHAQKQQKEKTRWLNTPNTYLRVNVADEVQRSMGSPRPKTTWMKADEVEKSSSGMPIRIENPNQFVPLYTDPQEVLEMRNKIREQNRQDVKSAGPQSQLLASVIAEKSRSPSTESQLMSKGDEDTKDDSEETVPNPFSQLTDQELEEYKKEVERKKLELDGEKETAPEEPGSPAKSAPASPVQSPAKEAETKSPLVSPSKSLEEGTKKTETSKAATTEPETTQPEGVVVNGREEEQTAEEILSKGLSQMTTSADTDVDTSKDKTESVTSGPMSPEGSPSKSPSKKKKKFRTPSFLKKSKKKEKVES
Sequence of UniProt Q8N6S5 (Q8N6S5 whole entry, looked up): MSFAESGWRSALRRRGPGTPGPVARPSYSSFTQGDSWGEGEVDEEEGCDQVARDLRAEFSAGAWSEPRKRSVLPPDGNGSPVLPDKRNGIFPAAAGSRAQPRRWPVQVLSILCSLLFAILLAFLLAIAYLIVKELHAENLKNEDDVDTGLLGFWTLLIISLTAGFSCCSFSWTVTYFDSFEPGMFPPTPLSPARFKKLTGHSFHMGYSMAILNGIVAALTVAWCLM
Sequence of UniProt Q15059 (Q15059 whole entry, looked up): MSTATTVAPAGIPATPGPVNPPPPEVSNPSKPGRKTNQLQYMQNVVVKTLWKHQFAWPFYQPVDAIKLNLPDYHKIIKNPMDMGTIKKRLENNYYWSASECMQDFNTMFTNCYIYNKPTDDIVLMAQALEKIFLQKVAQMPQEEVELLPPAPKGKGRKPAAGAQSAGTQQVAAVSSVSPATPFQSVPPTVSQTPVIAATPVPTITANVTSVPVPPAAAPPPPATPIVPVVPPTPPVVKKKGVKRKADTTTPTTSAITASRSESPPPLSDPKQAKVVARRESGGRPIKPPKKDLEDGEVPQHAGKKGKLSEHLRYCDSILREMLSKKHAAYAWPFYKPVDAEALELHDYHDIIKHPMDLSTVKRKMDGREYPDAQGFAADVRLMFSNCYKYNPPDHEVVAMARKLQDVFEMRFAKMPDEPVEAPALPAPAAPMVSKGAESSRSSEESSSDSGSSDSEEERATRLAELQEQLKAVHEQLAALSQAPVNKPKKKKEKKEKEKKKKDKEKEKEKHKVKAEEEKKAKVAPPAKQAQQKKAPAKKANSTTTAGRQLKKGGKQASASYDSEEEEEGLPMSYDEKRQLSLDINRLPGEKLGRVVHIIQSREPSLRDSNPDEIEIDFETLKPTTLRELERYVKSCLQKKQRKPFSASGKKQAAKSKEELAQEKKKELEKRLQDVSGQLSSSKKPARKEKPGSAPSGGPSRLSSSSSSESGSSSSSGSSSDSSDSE
Sequence of UniProt Q92685 (Q92685 whole entry, looked up): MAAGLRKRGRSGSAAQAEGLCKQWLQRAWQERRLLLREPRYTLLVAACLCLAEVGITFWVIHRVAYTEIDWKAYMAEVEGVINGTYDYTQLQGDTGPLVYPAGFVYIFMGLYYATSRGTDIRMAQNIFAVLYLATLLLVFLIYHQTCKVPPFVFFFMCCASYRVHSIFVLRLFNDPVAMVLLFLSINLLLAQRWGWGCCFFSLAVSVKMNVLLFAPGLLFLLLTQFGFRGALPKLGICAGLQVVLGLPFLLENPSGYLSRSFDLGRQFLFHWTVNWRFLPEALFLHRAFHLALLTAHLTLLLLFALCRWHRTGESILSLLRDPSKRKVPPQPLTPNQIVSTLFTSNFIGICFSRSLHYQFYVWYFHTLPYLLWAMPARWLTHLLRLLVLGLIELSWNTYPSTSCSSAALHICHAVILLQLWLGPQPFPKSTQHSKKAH
Sequence of UniProt Q9Y312 (Q9Y312 whole entry, looked up): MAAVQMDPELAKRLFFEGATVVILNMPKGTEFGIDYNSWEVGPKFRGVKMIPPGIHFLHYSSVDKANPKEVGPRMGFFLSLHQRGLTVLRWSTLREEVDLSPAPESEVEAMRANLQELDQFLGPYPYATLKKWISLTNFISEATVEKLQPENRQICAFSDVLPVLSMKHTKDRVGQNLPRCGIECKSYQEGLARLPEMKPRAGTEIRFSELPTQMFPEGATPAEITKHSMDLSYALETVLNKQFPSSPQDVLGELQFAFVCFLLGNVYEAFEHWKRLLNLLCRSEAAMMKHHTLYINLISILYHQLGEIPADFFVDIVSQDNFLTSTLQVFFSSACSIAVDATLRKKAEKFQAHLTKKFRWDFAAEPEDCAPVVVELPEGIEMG
Sequence of UniProt P40616 (P40616 whole entry, looked up): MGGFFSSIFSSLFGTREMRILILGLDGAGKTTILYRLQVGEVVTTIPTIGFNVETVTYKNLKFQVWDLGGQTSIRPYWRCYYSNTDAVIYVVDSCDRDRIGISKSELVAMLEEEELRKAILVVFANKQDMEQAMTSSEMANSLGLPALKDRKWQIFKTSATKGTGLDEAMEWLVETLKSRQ
Sequence of UniProt Q15904 (Q15904 whole entry, looked up): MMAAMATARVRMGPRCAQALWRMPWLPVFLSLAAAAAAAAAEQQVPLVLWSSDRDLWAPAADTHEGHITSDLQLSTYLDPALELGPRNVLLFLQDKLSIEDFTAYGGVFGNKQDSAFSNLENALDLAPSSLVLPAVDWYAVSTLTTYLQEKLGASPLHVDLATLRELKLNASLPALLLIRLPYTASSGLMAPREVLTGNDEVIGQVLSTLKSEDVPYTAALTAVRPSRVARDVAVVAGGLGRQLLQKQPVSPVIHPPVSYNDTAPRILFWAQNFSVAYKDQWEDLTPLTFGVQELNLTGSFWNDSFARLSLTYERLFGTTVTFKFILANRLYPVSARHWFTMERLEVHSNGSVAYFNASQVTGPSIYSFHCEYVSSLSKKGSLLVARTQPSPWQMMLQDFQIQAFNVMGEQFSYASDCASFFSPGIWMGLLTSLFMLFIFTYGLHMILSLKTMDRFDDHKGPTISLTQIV
Sequence of UniProt Q9Y673 (Q9Y673 whole entry, looked up): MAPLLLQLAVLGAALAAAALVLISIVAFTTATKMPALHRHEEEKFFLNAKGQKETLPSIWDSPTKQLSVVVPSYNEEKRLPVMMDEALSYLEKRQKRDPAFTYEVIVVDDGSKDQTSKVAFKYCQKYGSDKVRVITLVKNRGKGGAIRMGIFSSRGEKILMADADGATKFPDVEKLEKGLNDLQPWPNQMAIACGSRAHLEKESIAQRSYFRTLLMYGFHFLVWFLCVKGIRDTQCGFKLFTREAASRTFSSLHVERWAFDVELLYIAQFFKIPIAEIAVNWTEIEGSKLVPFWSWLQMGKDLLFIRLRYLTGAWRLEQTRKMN
Sequence of UniProt Q13795 (Q13795 whole entry, looked up): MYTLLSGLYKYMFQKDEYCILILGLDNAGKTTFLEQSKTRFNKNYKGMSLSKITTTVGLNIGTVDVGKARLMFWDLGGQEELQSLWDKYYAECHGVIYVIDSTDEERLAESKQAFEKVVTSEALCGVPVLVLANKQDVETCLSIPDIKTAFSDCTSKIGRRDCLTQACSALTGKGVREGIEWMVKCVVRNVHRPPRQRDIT
Sequence of UniProt Q6P6C2 (Q6P6C2 whole entry, looked up): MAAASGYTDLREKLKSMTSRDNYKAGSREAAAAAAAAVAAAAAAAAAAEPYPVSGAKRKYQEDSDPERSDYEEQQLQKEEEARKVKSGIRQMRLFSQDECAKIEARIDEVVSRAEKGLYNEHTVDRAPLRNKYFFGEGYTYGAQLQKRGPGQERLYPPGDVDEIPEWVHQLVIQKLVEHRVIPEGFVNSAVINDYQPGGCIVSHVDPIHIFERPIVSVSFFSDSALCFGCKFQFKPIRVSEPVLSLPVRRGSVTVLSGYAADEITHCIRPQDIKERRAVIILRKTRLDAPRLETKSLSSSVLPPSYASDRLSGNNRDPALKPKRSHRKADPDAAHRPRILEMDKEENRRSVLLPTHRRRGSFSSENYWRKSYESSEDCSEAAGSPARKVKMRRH
Sequence of UniProt Q9UJX6 (Q9UJX6 whole entry, looked up): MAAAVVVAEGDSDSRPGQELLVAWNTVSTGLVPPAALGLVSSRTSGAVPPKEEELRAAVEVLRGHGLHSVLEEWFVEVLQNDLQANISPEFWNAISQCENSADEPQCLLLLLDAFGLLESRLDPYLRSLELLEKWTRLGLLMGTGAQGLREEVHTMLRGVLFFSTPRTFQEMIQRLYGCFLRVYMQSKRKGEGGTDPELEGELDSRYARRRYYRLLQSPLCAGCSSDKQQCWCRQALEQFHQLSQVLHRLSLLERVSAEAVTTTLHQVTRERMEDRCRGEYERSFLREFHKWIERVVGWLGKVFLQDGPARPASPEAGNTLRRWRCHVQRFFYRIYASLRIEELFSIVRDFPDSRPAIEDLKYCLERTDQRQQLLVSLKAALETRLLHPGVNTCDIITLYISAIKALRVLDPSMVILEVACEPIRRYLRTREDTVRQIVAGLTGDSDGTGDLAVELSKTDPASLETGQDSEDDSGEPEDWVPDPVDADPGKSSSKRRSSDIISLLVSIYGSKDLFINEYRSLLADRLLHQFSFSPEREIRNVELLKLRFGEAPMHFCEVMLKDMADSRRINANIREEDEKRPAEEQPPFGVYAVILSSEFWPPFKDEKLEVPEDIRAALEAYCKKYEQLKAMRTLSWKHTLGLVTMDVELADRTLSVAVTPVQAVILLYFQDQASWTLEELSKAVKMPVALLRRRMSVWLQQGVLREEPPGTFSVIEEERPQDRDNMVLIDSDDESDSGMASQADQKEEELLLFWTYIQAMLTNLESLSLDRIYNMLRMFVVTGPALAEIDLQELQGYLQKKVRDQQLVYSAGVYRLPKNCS

| Target | log2 fold change |
| --- | --- |
| ACSL4 (UniProt O60488) | 0.025 |
| ALG3 (UniProt Q92685) | 0.054 |
| ACSF3 (UniProt Q4G176) | -0.067 |
| ARFRP1 (UniProt Q13795) | -0.021 |
| AKR1C3 (UniProt P42330) | -0.038 |
| ALDH18A1 (UniProt P54886) | 0.018 |
| ALKBH5 (UniProt Q6P6C2) | -0.024 |
| ARL6IP4 (UniProt Q66PJ3) | -0.016 |
| AKAP8L (UniProt Q9ULX6) | -0.047 |
| APLP2 (UniProt Q06481) | 0.036 |
| ATP6AP1 (UniProt Q15904) | -0.055 |
| ARL6IP6 (UniProt Q8N6S5) | 0.164 |
| ARHGAP25 isoform 4 (UniProt P42331) | -0.018 |
| ATP5IF1 (UniProt Q9UII2) | -0.013 |
| BTAF1 (UniProt O14981) | 0.005 |
| ALDH1B1 (UniProt P30837) | -0.047 |

| Target | log2 fold change |
| --- | --- |
| ARL1 (UniProt P40616) | -0.1 |
| ALG5 (UniProt Q9Y673) | -0.06 |
| ACTR1B (UniProt P42025) | 0.028 |
| ACO2 (UniProt Q99798) | -0.023 |
| ASH2L (UniProt Q9UBL3) | -0.031 |
| ATL2 (UniProt Q8NHH9) | -0.012 |
| ATAD3B (UniProt Q5T9A4) | 0.123 |
| BCAP29 isoform 2 (UniProt Q9UHQ4) | -0.008 |
| ANAPC2 (UniProt Q9UJX6) | 0.017 |
| ALDH2 (UniProt P05091) | -0.043 |
| BRD3 (UniProt Q15059) | 1.56 (active) |
| ADD2 (UniProt P35612) | -0.024 |
| ATG9A (UniProt Q7Z3C6) | -0.028 |
| BCCIP isoform 2 (UniProt Q9P287) | -0.035 |
| AAR2 (UniProt Q9Y312) | 0.069 |

Compound: c1ccc([C@@H]2C[C@H]2NC2CCNCC2)cc1
Assay: as above
Outline: as §1

| Target | log2 fold change |
| --- | --- |
| ACSL4 (UniProt O60488) | -0.031 |
| ALG3 (UniProt Q92685) | -0.026 |
| ACSF3 (UniProt Q4G176) | 0.063 |
| ARFRP1 (UniProt Q13795) | 0.029 |
| AKR1C3 (UniProt P42330) | -0.156 |
| ALDH18A1 (UniProt P54886) | 0.02 |
| ALKBH5 (UniProt Q6P6C2) | 0.028 |
| ARL6IP4 (UniProt Q66PJ3) | -0.011 |
| AKAP8L (UniProt Q9ULX6) | 0.043 |
| APLP2 (UniProt Q06481) | 0.038 |
| ATP6AP1 (UniProt Q15904) | -0.022 |
| ARL6IP6 (UniProt Q8N6S5) | 0.118 |
| ARHGAP25 isoform 4 (UniProt P42331) | 0.109 |
| ATP5IF1 (UniProt Q9UII2) | -0.079 |
| BTAF1 (UniProt O14981) | 0.055 |
| ALDH1B1 (UniProt P30837) | 0.009 |

| Target | log2 fold change |
| --- | --- |
| ARL1 (UniProt P40616) | -0.048 |
| ALG5 (UniProt Q9Y673) | -0.056 |
| ACTR1B (UniProt P42025) | -0.029 |
| ACO2 (UniProt Q99798) | -0.046 |
| ASH2L (UniProt Q9UBL3) | 0.005 |
| ATL2 (UniProt Q8NHH9) | -0.077 |
| ATAD3B (UniProt Q5T9A4) | 0.025 |
| BCAP29 isoform 2 (UniProt Q9UHQ4) | 0.032 |
| ANAPC2 (UniProt Q9UJX6) | -0.049 |
| ALDH2 (UniProt P05091) | -0.001 |
| BRD3 (UniProt Q15059) | -0.021 |
| ADD2 (UniProt P35612) | 0.016 |
| ATG9A (UniProt Q7Z3C6) | -0.05 |
| BCCIP isoform 2 (UniProt Q9P287) | 0.014 |
| AAR2 (UniProt Q9Y312) | -0.012 |
